# Test results as given in PMC5540273 (PLoS ONE, 2017).
# Read-outs that look alike come from different tables or passages of the source.
# Tests used:
# Settings in all cases: n = 1
# [1] = tested on: CAMK1B
# [2] = tested on: CAMK1D
# [3] = tested on: CAMK1G
# [4] = tested on: CAMK1
# [5] = tested on: CAMK2A
# [6] = tested on: CAMK2B
# [7] = tested on: CAMK2D
# [8] = tested on: CAMK2G
# [9] = tested on: CAMK4
# [10] = tested on: CAMKK1
# [11] = concentration: 1 μM, replicates: in singlicate
# 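Also: KINOMEscan kinase panel screen.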
SMILES,"%Inh [1, 11]","%Inh [2, 11]","%Inh [3, 11]","%Inh [4, 11]","%Inh [5, 11]","%Inh [6, 11]","%Inh [7, 11]","%Inh [8, 11]","%Inh [9, 11]","%Inh [10, 11]",%Inh ([1]; 1 µM),%Inh ([2]; 1 µM),%Inh ([3]; 1 µM),%Inh ([4]; 1 µM),%Inh ([5]; 1 µM),%Inh ([6]; 1 µM),%Inh ([7]; 1 µM),%Inh ([8]; 1 µM),%Inh ([9]; 1 µM),%Inh ([10]; 1 µM)
Cl.Oc1ccc(-c2nc(-c3ccccc3)[nH]c2-c2ccncc2)cc1 [SB-428218],24%,0%,2%,2%,0%,0%,9%,29%,0%,18%,–,–,–,–,–,–,–,–,–,–
Cc1ccc(NC(=O)Nc2cccc(C(F)(F)F)c2)cc1 [GSK955403],–,–,–,–,–,–,–,–,–,–,0%,25%,10%,7%,32%,25%,8%,4%,5%,9%
CCn1c(-c2cccnc2O)nc2cnccc21 [SB-736715],30%,0%,0%,0%,0%,0%,0%,0%,0%,2%,–,–,–,–,–,–,–,–,–,–
Cc1c(Cn2ccn3c(=O)cc(N4CCOCC4)nc23)cccc1C(F)(F)F [GSK2289044],0%,7%,13%,0%,83%,79%,18%,32%,5%,9%,–,–,–,–,–,–,–,–,–,–
Cc1ccc(-c2cc(-c3c[nH]nc3-c3ccccn3)ccn2)cc1 [GW684088],55%,13%,14%,9%,2%,0%,16%,25%,0%,30%,–,–,–,–,–,–,–,–,–,–
Cc1cccc(-c2nc(Nc3ccncc3)c3ccccc3n2)n1 [GW855857],0%,3%,0%,0%,6%,0%,7%,0%,47%,24%,–,–,–,–,–,–,–,–,–,–
Cc1ccc(NC(=O)Nc2cc(C(C)(C)C)nn2-c2ccccc2)cc1 [GSK1014915],33%,3%,0%,0%,0%,0%,0%,14%,0%,12%,–,–,–,–,–,–,–,–,–,–
Cc1cccc(-c2nc(Nc3ccc4[nH]ncc4c3)c3ccccc3n2)n1 [GW857175],0%,0%,0%,0%,15%,3%,0%,0%,0%,0%,–,–,–,–,–,–,–,–,–,–
Nc1ncnc2[nH]c(-c3ccccc3)nc12 [AH5015],29%,13%,0%,0%,0%,0%,0%,0%,0%,0%,–,–,–,–,–,–,–,–,–,–
COc1ccc(CNC(=O)NC2CCN(c3ccnc(Nc4cc(OC)c(OC)c(OC)c4)n3)C2)cc1 (stereo not drawn) [GSK1379748],2%,15%,8%,28%,0%,0%,16%,17%,0%,8%,–,–,–,–,–,–,–,–,–,–
Cn1ccc2ncnc(Oc3ccc(NC(=O)Nc4ccccc4)cc3)c21,4%,5%,22%,0%,0%,0%,13%,3%,0%,0%,–,–,–,–,–,–,–,–,–,–
CN(C)CCN(C)C(=O)c1cc(-c2ccncc2)c(-c2ccc(Cl)c(O)c2)o1.Cl.Cl [SB-710397],6%,13%,0%,10%,0%,0%,0%,1%,0%,0%,–,–,–,–,–,–,–,–,–,–
CN1C(=O)C(Nc2ccc(Cl)c(C(=O)O)c2)=C(c2ccc(Cl)cc2)C1=O [SB-404290],0%,17%,100%,22%,17%,0%,0%,18%,0%,0%,–,–,–,–,–,–,–,–,–,–
COc1ccc(Nc2nccc(NCCNC(=O)Nc3ccccc3F)n2)cc1 [GSK1379901],35%,3%,69%,1%,0%,0%,51%,13%,0%,0%,–,–,–,–,–,–,–,–,–,–
Cc1cccc(-c2nc(-c3ccc(S(C)(=O)=O)cc3)sc2-c2ccnc(NCCc3ccccc3)c2)c1,0%,0%,16%,31%,0%,0%,7%,9%,0%,13%,–,–,–,–,–,–,–,–,–,–
COc1ccc(C2=C(Nc3cccc(C(=O)O)c3)C(=O)NC2=O)cc1 [SB-390765],44%,18%,0%,23%,5%,0%,16%,26%,0%,0%,–,–,–,–,–,–,–,–,–,–
Fc1cc(Cl)ccc1Nc1ccnc2cc(-c3ccc(CN4CCCCC4)o3)ccc12 [GW560116],0%,8%,0%,3%,0%,0%,8%,26%,0%,4%,–,–,–,–,–,–,–,–,–,–
O=C1NC(=O)C(N2CCc3ccccc32)=C1c1ccccc1Cl [SB-373598],41%,65%,0%,67%,20%,0%,18%,22%,10%,4%,–,–,–,–,–,–,–,–,–,–
